In PubChem BioAssay (NCATS):
Several values for one entry are separate records, joined by “and”; a condition that tells them apart may be missing. Equal entries are not always repeated. Inconclusive results are not listed. Activity calls are given as the source filed them. Unless noted, calls follow the shape of the full dose curve.

Tests used:
[1] = molecular target: Ubiquitin carboxyl-terminal hydrolase 1 (Homo sapiens) (UniProt O94782); assay: Inhibitors of USP1/UAF1: Pilot qHTS (AID 504865; active = well fitted curve in the direction sought with a large enough effect; an effect the other way counts as inactive or inconclusive;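 also: rhodamine fluorescence freed from ubiquitin-rhodamine substrate followed over time; top concentration of the series differs between compounds; % is scaled to controls: 0 for no effect and ±100 for the full control effect; nearly all actives have a fitted effect of over 35% in size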)
Procedure, shortened: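 Kinetic fluorescence assay: 1nM USP1/UAF1, 15 min compound preincubation, then 150nM Ub-Rho; 480/540 nm.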

[2] = molecular target: DNA dC->dU-editing enzyme APOBEC-3G (Homo sapiens) (UniProt Q9HC16); assay: qHTS for inhibitors of Vif-A3G interactions: Validation (AID 588379; active = well fitted curve in the direction sought with a large enough effect; an effect the other way counts as inactive or inconclusive; also: 0% is about no effect)
Procedure, shortened: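 HeLa cells stably expressing Vif and A3G-eYFP, 700 cells/well, incubated overnight at 37 deg C, then exposed to compound overnight at 37 deg C. Inhibition of Vif-mediated degradation read as increased yellow fluorescence (Ex 488/Em 500-530) by laser-scanning cytometry.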

[3] = molecular target: Estrogen receptor (Homo sapiens) (UniProt P03372); assay: qHTS assay for small molecule agonists of estrogen receptor alpha signaling (AID 588514);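 also: 0% = vehicle only and 100% = reference agonist; nearly all actives have a fitted effect of over 70% in size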
Procedure, shortened: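 Cells were plated at 5000/well, incubated 4 hrs at 37 C, dosed with compound titration series, incubated 18 hrs at 37 C, loaded with CCF4 dye for 2 hrs at RT, then fluorescence was read.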

[4] = molecular target: Bile acid receptor (Homo sapiens) (UniProt Q96RI1); assay: qHTS assay for small molecule antagonists of farnesoid X receptor signaling (AID 588526); also: % is scaled to controls: 0 for no effect and ±100 for the full control effect
Procedure, shortened: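 Antagonist mode: titrated compounds tested against chenodeoxycholic acid stimulation (normalized to 50 uM CDCA and DMSO) in GeneBLAzer HEK293T cells for 16 h. Beta-lactamase read by CCF4 fluorescence; IC50 from Hill fits.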

[5] = molecular target: Glucocorticoid receptor (Homo sapiens) (UniProt P04150); assay: qHTS assay for small molecule agonists of glucocorticoid receptor signaling (AID 588532; active = well fitted curve in the direction sought with a large enough effect in the signal ratio, with a control signal flat; the % refers to the signal ratio;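 also: 100% = dexamethasone at 0.1 µM and 0% = DMSO only wells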); conditions: HeLa MMTV-bla, beta-lactamase ratio, agonist, 18 h; stronger effect = higher value; percent of dexamethasone control, DMSO zero
Procedure, shortened: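 Cells were plated and rested 3-5 h at 37 C, compounds were added in titration and incubated 18 h, then CCF4 substrate was loaded for 2 h at RT before reading blue/green fluorescence. EC50 came from Hill-equation fitting.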

[6] = molecular target: Glucocorticoid receptor (Homo sapiens) (UniProt P04150); assay: qHTS assay for small molecule antagonists of glucocorticoid receptor signaling (AID 588533; active = well fitted inhibition curve with a large enough effect in the signal ratio, with a control signal flat, not every such curve was filed as active; the % refers to the signal ratio;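 also: cells stimulated with 2 nM dexamethasone as agonist; % is scaled to controls: 0 for no effect and ±100 for the full control effect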)
Procedure, shortened: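 Antagonist-mode qHTS: compound titrations added to GRE-bla HeLa cells, then dexamethasone 2 nM final; 18 h, 37 C. CCF4 FRET fluorescence normalized to dexamethasone and DMSO; IC50 from Hill fit.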

[7] = molecular target: Peroxisome proliferator-activated receptor gamma (Homo sapiens) (UniProt P37231); assay: qHTS assay for small molecule antagonists of peroxisome proliferator-activated receptor gamma signaling (AID 588537; active = well fitted inhibition curve with a large enough effect in the signal ratio, with a control signal flat, not every such curve was filed as active; the % refers to the signal ratio; also: potency is read from the fitted curve at half-maximal effect)
Procedure, shortened: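 PPARγ-UAS-bla HEK293 cells (3000/well) in 1% charcoal/dextran-stripped FBS are treated with compound, then stimulated with 50 nM rosiglitazone for 16 h at 37 °C. Read-out is CCF4 β-lactamase fluorescence after 2 h at RT. IC50 comes from Hill fits normalised to rosiglitazone and DMSO.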

[8] = molecular target: Vitamin D3 receptor (Homo sapiens) (UniProt P11473); assay: qHTS assay for small molecule agonists of vitamin D receptor signaling (AID 588543);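 also: 0% = DMSO basal and 100% = reference agonist control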
Procedure, shortened: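 qHTS in agonist mode: compound titrations stimulate a VDR-driven β-lactamase reporter in HEK293T cells over 16 h at 37 °C. Response normalized to 50 nM 1α,25-dihydroxyvitamin D3 = 100%, DMSO = 0%; Hill fitting gives EC50 and maximal response.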

[9] = molecular target: Thyroid hormone receptor beta (Homo sapiens) (UniProt P10828); assay: qHTS assay for small molecule agonists of thyroid hormone receptor beta signaling (AID 588545)
Procedure, shortened: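 Cells (2500/well) were seeded, incubated 4 hrs at 37 C, dosed with a compound series, incubated 18 hrs, loaded with CCF4 dye for 2 hrs at RT, then read for fluorescence. Data were scaled between DMSO (0%) and 10 nM T3 (100%).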

[10] = qHTS for Inhibitors of ATXN expression: Validation of Cytotoxic Assay (AID 588349; active = well fitted curve in the direction sought with a large enough effect; an effect the other way counts as inactive or inconclusive; also: % is scaled to controls: 0 for no effect and ±100 for the full control effect)
Procedure, shortened: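 Read-out: ATP-based luminescence (CellTiter Glo) reflecting viability of HEK293 cells after 72 hr incubation at 37 degrees C with a concentration series of each compound.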

[11] = molecular target: Estrogen receptor (Homo sapiens) (UniProt P03372); assay: qHTS assay for small molecule antagonists of estrogen receptor alpha signaling (AID 588513; active = well fitted curve in the direction sought with a large enough effect in the signal ratio, with a control signal flat, not every such curve was filed as active; the % refers to the signal ratio; also: % is scaled to controls: 0 for no effect and ±100 for the full control effect)
Procedure, shortened: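 Cells were plated at 5000/well and incubated 4 h at 37 C. Compounds were added as 1:2 dilution series, duplicates. 17-beta-estradiol (0.5nM final) was added for 18 h before CCF4 detection.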

[12] = qHTS assay for small molecule antagonists of peroxisome proliferator-activated receptor delta signaling (AID 588535; active = well fitted inhibition curve with a large enough effect in the signal ratio, with a control signal flat, not every such curve was filed as active; the % refers to the signal ratio;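 as to max response: cells co-treated with a PPAR-delta agonist as stimulator during compound exposure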); conditions: HEK293T PPARd-UAS-bla, beta-lactamase FRET ratio, 18 h; 460 nm channel
Procedure, shortened: (§1)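 Antagonist-mode beta-lactamase reporter (GeneBLAzer PPAR-delta-UAS-bla) in HEK293T cells, 2% charcoal/dextran FBS, 4000 cells/well. Compound titrations, 18 h at 37 C; CCF4 ratio read, IC50 and efficacy from Hill fits.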

[13] = molecular target: Peroxisome proliferator-activated receptor delta (Homo sapiens) (UniProt Q03181); assay: as above
Procedure, shortened: as §1

[14] = molecular target: Peroxisome proliferator-activated receptor gamma (Homo sapiens) (UniProt P37231); assay: qHTS assay for small molecule agonists of peroxisome proliferator-activated receptor gamma signaling (AID 588536; active = well fitted curve in the direction sought with a large enough effect in the signal ratio, with a control signal flat, not every such curve was filed as active; the % refers to the signal ratio;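 also: 0% = DMSO basal wells and 100% = rosiglitazone at 2 µM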)
Procedure, shortened: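 Test agents, titrated, stimulated HEK293 UAS-bla cells overnight (16 h, 37 C). Substrate CCF4 was then added for two hours at room temperature before fluorescence reading.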

[15] = qHTS assay for small molecule agonists of retinoid X receptor alpha signaling (AID 588544); conditions: HEK293T RXRa-UAS-bla, beta-lactamase reporter, 18 h; 530 nm emission;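 as to activation: 0% = DMSO basal wells and 100% = reference agonist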
[16] = molecular target: Retinoic acid receptor RXR-alpha (Homo sapiens) (UniProt P19793); assay: as above
[17] = qHTS assay for small molecule antagonists of retinoid X receptor alpha signaling (AID 588546); conditions: HEK293T RXRa-UAS-bla, beta-lactamase ratio, antagonist mode; measured here: W530 green channel, cytotoxicity proxy
Procedure, shortened: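 Beta-lactamase reporter inhibition, read as CCF4 fluorescence ratio (ex 405, em 460/530 nm) after 2 h at RT. HEK293T UAS-bla cells, 2500/well, were stimulated with 9-cis-RA at 500 or 100 nM final alongside test compound for 18 h at 37 C.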

Retinoic acid receptor RXR-alpha (Homo sapiens), sequence (P19793 whole entry, looked up): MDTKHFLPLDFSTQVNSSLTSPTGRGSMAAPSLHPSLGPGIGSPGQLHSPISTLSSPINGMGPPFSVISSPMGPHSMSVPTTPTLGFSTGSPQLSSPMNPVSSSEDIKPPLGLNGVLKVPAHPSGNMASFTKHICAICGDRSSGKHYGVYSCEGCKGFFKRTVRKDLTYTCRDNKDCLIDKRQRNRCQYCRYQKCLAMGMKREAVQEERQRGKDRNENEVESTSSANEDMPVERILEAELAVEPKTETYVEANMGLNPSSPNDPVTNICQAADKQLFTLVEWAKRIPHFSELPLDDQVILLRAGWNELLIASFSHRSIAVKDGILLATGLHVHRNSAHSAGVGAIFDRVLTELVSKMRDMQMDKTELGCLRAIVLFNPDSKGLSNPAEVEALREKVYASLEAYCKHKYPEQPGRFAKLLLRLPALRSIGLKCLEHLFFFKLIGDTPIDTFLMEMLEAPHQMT
Bile acid receptor (Homo sapiens), sequence (Q96RI1 whole entry, looked up): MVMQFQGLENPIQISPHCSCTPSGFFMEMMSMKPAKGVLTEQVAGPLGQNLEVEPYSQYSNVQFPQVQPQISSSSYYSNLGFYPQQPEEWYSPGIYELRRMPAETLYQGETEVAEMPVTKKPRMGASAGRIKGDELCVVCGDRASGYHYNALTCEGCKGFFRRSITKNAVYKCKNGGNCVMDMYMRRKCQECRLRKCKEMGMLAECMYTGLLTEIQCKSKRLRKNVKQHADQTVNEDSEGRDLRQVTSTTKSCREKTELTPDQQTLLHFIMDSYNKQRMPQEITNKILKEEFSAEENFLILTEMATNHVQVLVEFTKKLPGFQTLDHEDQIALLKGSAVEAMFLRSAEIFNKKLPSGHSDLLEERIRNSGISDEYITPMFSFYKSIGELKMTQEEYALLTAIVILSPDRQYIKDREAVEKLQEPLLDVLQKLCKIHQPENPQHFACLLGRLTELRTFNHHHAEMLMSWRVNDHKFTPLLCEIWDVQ
Peroxisome proliferator-activated receptor delta (Homo sapiens), sequence (Q03181 whole entry, looked up): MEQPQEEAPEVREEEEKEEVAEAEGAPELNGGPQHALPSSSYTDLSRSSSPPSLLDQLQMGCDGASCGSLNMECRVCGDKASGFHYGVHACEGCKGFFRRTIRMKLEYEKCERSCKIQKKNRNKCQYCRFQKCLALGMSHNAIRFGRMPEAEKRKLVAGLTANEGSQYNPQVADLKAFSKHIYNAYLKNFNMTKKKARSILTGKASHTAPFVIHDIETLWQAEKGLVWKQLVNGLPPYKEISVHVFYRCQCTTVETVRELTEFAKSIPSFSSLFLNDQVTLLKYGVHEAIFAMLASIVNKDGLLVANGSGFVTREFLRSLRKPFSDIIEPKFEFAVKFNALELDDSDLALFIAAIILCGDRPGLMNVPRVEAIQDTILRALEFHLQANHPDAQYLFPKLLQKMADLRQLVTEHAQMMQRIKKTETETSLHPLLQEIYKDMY
Estrogen receptor (Homo sapiens), sequence (P03372 whole entry, looked up): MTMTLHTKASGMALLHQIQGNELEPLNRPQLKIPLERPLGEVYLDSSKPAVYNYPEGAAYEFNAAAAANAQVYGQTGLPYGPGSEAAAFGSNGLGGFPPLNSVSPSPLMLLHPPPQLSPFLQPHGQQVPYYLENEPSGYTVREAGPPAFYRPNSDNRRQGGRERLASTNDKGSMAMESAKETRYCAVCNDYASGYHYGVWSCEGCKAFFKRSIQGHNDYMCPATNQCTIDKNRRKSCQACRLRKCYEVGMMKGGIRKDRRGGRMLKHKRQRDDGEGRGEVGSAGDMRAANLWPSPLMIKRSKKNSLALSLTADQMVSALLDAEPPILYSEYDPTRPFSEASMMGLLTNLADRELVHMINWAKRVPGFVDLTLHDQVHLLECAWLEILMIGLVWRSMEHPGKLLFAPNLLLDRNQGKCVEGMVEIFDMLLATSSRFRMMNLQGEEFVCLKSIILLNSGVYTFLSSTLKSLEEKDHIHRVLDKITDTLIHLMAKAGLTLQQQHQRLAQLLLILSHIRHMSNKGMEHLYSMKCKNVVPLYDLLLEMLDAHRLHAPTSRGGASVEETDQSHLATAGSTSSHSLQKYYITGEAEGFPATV
Peroxisome proliferator-activated receptor gamma (Homo sapiens), sequence (P37231 whole entry, looked up): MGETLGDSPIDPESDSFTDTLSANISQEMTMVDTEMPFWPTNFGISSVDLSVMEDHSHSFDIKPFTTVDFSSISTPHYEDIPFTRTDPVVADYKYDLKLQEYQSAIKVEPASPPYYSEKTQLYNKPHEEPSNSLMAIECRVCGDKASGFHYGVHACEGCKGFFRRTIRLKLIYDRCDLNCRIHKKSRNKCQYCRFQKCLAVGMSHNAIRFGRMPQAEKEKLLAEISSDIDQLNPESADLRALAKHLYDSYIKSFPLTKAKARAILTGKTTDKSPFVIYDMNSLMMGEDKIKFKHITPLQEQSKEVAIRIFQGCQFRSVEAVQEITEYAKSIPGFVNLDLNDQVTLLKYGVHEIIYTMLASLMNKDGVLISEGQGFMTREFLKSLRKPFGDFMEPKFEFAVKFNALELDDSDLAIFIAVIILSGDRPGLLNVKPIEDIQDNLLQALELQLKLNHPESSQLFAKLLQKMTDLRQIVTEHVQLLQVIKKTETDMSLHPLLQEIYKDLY
Vitamin D3 receptor (Homo sapiens), sequence (P11473 whole entry, looked up): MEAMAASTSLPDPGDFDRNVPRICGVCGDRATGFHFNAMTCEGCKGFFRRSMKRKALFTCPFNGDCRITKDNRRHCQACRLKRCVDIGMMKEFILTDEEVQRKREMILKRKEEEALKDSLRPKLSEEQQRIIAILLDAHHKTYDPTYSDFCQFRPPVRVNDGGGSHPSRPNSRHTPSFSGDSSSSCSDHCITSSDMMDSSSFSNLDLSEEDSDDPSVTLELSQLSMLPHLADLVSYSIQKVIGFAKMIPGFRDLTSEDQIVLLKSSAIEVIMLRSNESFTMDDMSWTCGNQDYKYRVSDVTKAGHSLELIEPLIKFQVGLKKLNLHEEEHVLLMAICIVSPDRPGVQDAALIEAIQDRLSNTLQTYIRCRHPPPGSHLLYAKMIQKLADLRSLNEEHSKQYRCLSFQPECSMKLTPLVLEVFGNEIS
Glucocorticoid receptor (Homo sapiens), sequence (P04150 whole entry, looked up): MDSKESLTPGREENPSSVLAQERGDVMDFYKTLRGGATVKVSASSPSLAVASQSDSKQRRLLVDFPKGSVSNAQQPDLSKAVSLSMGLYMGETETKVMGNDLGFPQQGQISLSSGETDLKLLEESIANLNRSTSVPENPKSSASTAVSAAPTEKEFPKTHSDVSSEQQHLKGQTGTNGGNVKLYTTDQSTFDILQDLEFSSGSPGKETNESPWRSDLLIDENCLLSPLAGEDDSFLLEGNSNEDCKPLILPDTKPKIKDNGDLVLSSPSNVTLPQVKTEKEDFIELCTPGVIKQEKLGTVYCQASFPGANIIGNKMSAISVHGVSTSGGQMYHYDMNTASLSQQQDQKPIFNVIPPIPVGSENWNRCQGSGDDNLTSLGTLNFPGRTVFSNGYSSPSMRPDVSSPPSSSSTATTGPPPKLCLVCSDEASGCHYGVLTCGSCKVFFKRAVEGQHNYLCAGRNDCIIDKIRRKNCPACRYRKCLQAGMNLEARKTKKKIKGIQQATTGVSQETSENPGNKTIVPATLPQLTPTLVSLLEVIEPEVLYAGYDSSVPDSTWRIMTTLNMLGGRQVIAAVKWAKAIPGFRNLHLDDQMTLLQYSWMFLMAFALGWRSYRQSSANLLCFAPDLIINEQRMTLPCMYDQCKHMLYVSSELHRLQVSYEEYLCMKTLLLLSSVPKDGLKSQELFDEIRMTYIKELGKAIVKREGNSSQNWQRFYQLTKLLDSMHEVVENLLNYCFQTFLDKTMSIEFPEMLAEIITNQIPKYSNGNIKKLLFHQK
Ubiquitin carboxyl-terminal hydrolase 1 (Homo sapiens), sequence (O94782 whole entry, looked up): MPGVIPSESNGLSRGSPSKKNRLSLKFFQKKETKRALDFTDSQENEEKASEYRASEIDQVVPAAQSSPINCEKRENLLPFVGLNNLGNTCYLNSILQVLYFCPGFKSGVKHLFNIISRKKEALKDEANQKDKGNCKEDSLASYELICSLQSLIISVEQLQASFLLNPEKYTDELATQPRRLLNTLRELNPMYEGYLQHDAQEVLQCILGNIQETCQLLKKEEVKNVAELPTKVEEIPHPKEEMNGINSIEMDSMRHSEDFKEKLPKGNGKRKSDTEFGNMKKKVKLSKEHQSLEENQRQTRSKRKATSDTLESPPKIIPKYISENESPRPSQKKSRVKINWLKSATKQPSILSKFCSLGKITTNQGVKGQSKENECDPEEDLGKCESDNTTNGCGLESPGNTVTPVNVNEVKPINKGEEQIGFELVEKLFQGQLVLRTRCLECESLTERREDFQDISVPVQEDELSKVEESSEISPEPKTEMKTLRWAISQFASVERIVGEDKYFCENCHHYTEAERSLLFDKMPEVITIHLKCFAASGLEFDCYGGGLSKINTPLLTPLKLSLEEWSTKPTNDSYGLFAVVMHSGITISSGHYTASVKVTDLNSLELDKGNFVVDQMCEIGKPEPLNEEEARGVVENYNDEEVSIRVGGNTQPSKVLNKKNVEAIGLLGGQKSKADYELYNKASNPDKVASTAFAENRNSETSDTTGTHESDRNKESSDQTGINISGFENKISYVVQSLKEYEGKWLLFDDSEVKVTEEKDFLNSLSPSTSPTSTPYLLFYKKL
Thyroid hormone receptor beta (Homo sapiens), sequence (P10828 whole entry, looked up): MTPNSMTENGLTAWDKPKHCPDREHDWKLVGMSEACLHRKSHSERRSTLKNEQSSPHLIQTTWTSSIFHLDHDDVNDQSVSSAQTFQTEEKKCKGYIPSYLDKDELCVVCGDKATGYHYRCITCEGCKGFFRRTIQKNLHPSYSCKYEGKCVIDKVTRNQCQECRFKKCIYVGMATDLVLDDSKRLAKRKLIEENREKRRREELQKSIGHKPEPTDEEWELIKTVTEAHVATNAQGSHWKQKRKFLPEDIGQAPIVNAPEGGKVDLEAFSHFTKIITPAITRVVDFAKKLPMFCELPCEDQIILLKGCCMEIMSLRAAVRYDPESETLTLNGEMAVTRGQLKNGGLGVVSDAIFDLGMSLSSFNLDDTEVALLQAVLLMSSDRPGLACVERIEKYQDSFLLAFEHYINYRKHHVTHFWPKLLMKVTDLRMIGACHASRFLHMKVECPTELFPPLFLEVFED

Cc1cc(C)cc(C(=O)OC2C[C@H]3CC[C@@H](C2)N3C)c1 (stereo partly drawn)
inactive: Potency [1] | outcome [2]

COCC(C)N(C(=O)CCl)c1c(C)csc1C (stereo not drawn)
inactive: Potency [1] | Potency [3] | Potency [4] | activation [5] -2.08% | Potency [6] | outcome [8] | outcome [9]
active: Potency [7] 39.8 µM

Cc1c2ccncc2c(C)c2c1[nH]c1ccccc12
inactive: Potency [10]

O=C/C=C/c1ccccc1
inactive: Potency [1] | Potency [11] | Potency [3] | activation [5] 3.19% and -0.384% | Potency [6] | outcome [13] | outcome [14] | Potency [7] | outcome [8] | Potency [16] | outcome [9]
-5.91% and -8.21%: max response [17]
4.89% and -11.3%: max response [15]
-5.87%: max response [12]

O=[N+]([O-])c1ccccc1
-10.6% and -11.5%: max response [15]
3.64%: max response [12]
inactive: Potency [1] | Potency [11] | Potency [3] | activation [5] -2.43% and 5.7% | Potency [6] | outcome [13] | outcome [14] | Potency [7] | Potency [16] | outcome [9]
-18.4%: max response [17]

ClC1C(Cl)C(Cl)C(Cl)C(Cl)C1Cl (stereo not drawn)
-10.8% [middle of 4 runs]: max response [17]
-3.03% [middle of 4 runs]: max response [15]
inactive: Potency [1] | Potency [4] | outcome [13] | outcome [14] | Potency [7] | Potency [16] | outcome [9]

C/C(O)=C(\C#N)C(=O)Nc1cc(Br)ccc1Br
inactive: Potency [10]

CC(C)CCON=O
inactive: Potency [1] | activation [5] -2.48% | Potency [6] | outcome [13] | outcome [14] | Potency [7] | outcome [8] | Potency [16] | outcome [9]
8.58%: max response [12]
4.6%: max response [15]

N#CN
20.7%: max response [12]
4.27%: max response [15]
-6.13%: max response [17]
inactive: Potency [1] | Potency [11] | Potency [3] | activation [5] -6.37% | outcome [13] | outcome [14] | Potency [7] | outcome [8] | Potency [16] | outcome [9]

C[N+]1(C)CCc2cc3c(cc2[C@H]1[C@@H]1OC(=O)c2c1ccc1c2OCO1)OCO3
inactive: Potency [10]
